# Screens (PubChem BioAssay)
# In the library only some 12% were active in any assay of this set; here they are far more common.
# Sm TGR block: inhibitors of Schistosoma mansoni thioredoxin glutathione reductase; purified TGR, DTNB reduction, TNB absorbance 405 nm; Potency, µM (top dose mostly 114 µM), without a hit: at the highest dose activity change, negative = inhibition, actives largely listed as inhibitors; 360,000 tested, 3% active; AID 485364; Q962Y6; also: % is scaled to controls: 0 for no effect and ±100 for the full control effect; nearly all actives have a fitted effect of over 60% in size
#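 Kinetic colorimetric format: TGR-catalysed, NADPH-driven DTNB reduction monitored via TNB absorbance. Enzyme dispensed at 20 nM; compound exposure 15 min at room temperature before reaction start.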
# SARS PLpro yeast: blocks SARS-CoV papain-like protease in a yeast assay; S. cerevisiae expressing SARS-CoV PLpro, growth rescue; 330,000 tested, 0.19% active; Potency, µM (doses to about 32.9 µM), inactives show top-dose activity, positive = growth rescue, actives largely listed as activators; calls by dose curve; also: 0% is about no effect; nearly all actives have a fitted effect of over 55% in size
# AmpC inh detg: blocks E. coli AmpC beta-lactamase in detergent assay | Potency, µM (doses to about 114 µM), inactives show at the highest dose activity change, negative = inhibition, most hits filed as inhibitors | AID 485294 | 370,000 tested, 0.041% active | AmpC hydrolysis of nitrocefin, absorbance 480 nm, 0.01% Triton;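 also: 0% = no-compound wells and -100% = no-enzyme wells; nearly all actives have a fitted effect of over 25% in size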
# Target sequence (P00811 whole entry, looked up): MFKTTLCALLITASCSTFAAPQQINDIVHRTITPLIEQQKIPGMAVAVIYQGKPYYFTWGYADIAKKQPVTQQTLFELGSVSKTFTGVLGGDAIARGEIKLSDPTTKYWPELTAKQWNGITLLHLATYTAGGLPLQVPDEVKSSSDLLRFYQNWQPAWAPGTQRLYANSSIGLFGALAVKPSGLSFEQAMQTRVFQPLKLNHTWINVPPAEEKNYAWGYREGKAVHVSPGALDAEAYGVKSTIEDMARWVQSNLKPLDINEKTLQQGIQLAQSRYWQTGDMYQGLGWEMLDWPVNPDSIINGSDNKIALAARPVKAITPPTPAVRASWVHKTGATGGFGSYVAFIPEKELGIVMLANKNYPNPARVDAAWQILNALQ
#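 20 mM phosphate pH 7.0 + 0.01% (detergent screen) or 0.0001% Triton X-100; 5.3 nM AmpC reagent; cpd preinc 15 min RT; nitrocefin (800 uM stock) to start; A480 q20 s × 4 min; Activity was normalised to no-enzyme and no-compound control wells.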
# Pf growth 96h: P. falciparum growth inhibition at 96 hours. P. falciparum luciferase reporter growth, 96 h. Potency, µM (titrated, usually from 28.7 µM), inactives show top-dose activity change, negative = inhibition, usual class: inhibitors. 320,000 tested, 6.9% active. AID 504834; also: % is scaled to controls: 0 for no effect and ±100 for the full control effect
#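 Delayed-death screen, second-generation endpoint: infected erythrocytes, 2% hematocrit, 0.05% parasitemia final; 96 hours at 37 C, 5% CO2; luciferase detection reagent; luminescence decrease equals reduced growth.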
# Pf growth 48h: P. falciparum growth inhibition at 48 hours (one generation); P. falciparum luciferase growth in erythrocytes, 48 h; Potency, µM (top dose mostly 28.7 µM), for the others: at the highest dose activity change, negative = inhibition, usual class: inhibitors; 310,000 tested, 5.9% active; AID 504832; also: % is scaled to controls: 0 for no effect and ±100 for the full control effect
#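 Luminescence readout; reporter = integrated firefly luciferase in P. falciparum. RBC culture at 2% hematocrit, 0.1% parasitemia final, 37 C/5% CO2; decreased signal taken as growth inhibition.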
# AmpC no deterg: inhibitors of E. coli AmpC beta-lactamase without detergent | AmpC nitrocefin hydrolysis, absorbance 480 nm, 0.0001% Triton | Potency, µM (titrated, usually from 57.1 µM), for the others: at the highest dose activity change, negative = inhibition, usual class: inhibitors | 330,000 tested, 0.52% active | AID 485341;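 also: plate controls were no compound for no effect and no enzyme for full effect; nearly all actives have a fitted effect of over 20% in size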
#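 20 mM phosphate pH 7.0 + 0.01% (detergent screen) or 0.0001% Triton X-100; 5.3 nM AmpC reagent; cpd preinc 15 min RT; nitrocefin (800 uM stock) to start; A480 q20 s × 4 min; Activity was normalised to no-enzyme and no-compound control wells.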
# * hit, by the source's call; ? = inconclusive; · = not tested or not shown; [ ] = remark or other dose. Unless noted, calls follow the shape of the dose curve; as a rule, active = well fitted curve in the direction sought with a large enough effect; inconclusive = small, poorly fitted or top-dose-only effect, or another doubt; inactive = no such curve, though single readings can be large; an effect the other way counts as inactive or inconclusive. Potency is read from the fitted curve at half-maximal effect.
SMILES,Sm TGR block,SARS PLpro yeast,AmpC inh detg,Pf growth 96h,Pf growth 48h,AmpC no deterg
COc1ccc(C)cc1NC(=O)C(Sc1nnc(-c2ccncc2)n1-c1ccc(Cl)cc1)c1ccccc1 (stereo unspecified),-2.8%,-2.4%,1.3%,10.4µM*,?,190.6%
Cc1ccc(-n2c(SCC(=O)NCc3ccco3)nnc2-c2cccnc2)cc1,44.7µM*,-6.0%,-8.2%,0.4%,-19.4%,-1.5%
CC(C)N1CCC(N2CCN(Cc3ccc(-c4ccccc4Cl)o3)CC2CCO)CC1 (stereo unspecified),7.8%,0.3%,2.5%,-0.4%,-10.5%,40.9%
O=C(N=Nc1c(O)[nH]c2ccccc12)c1cc(NS(=O)(=O)c2cccs2)cc(NS(=O)(=O)c2cccs2)c1,11.4%,-2.6%,2.6%,?,?,15.8µM*
CCc1ccc(CN2CCc3nc(N4CCN(c5ccccc5F)CC4)ncc3C2)cc1,6.1%,·,18.5%,·,·,·
CS(=O)(=O)c1nc(-c2cccs2)cc(C(F)(F)F)n1,7.94µM*,-33.6%,-13.3%,13.1µM*,-9.8%,-13.7%
CC(=O)c1ccc(N2CCN(CC(O)COC(c3ccccc3)c3ccccc3C)CC2)cc1 (stereo unspecified),2.8%,0.3%,?,?,10.4µM*,58.1%
COc1cc2c(cc1NC(=O)c1ccc(C)c([N+](=O)[O-])c1)oc1ccccc12,2.1%,13.6%,1.4%,-11.3%,30.0%,-3.2%
COC(=O)C1=C(C)NC(=O)NC1c1ccc2ccccc2c1 (stereo unspecified),-13.9%,17.9%,-10.4%,10.4µM*,?,-36.3%
Cc1ccc(CN(C)C(=O)CC2C(=O)NCCN2CC2CCCCC2)cc1 (stereo unspecified),?,1.1%,-8.3%,-3.7%,-0.4%,99.7%
CCNC(=S)Nc1sc2c(c1C#N)CCC(C)C2 (stereo unspecified),-27.7%,-0.1%,0.7%,5.86µM*,?,-17.7%
CCCCCn1c(CN2CCN(C(=O)c3ccco3)CC2)nc2c1c(=O)n(C)c(=O)n2C,-40.8%,0.8%,5.1%,?,9.28µM*,108.4%
Cc1nc(N2CCN(c3ccccn3)CC2)c2c(C)c(C(=O)N3CCN(c4ccccc4F)CC3)sc2n1,-12.9%,-3.4%,4.0%,23.6%,8.28µM*,70.7%
CC(=O)Nc1ccc(NC(=O)CSc2ccc(-c3ccco3)nn2)cc1,8.91µM*,-0.1%,4.1%,-52.6%[1.15 µM],2.6%,-28.2%
CCc1nnc(NC(=O)c2cc(-c3ccccn3)nc3ccccc23)s1,-6.9%,-3.5%,-9.1%,2.4%,19.6%,3.2%
COc1ccc(-n2nc(C(=O)NCC(=O)Nc3cccc(Cl)c3)c3ccccc3c2=O)cc1OC,-24.1%,1.4%,-12.1%,?,?,-19.8%
O=C(CN1C(=O)NC2(CCc3ccccc32)C1=O)Nc1c(Cl)cccc1Cl (stereo unspecified),·,-2.3%,·,·,·,-19.2%
COc1cc(NC(=O)CSc2ccc(-c3ccco3)nn2)cc(OC)c1,31.6µM*,-2.7%,4.6%,10.4µM*,-5.4%,-34.4%
CC(=O)OC(C)(C)/C=C/C(=O)C(C)(O)C1[C@H](O)C[C@@]2(C)C3CC=C4C(CC[C@@H](O)C4(C)C)[C@]3(CO)C(=O)C[C@]12C (stereo partly specified),-24.6%,3.1%,-10.0%,1.65µM*,10.4µM*,12.6%
O=C(NCc1ccc2c(c1)CCN2C(=O)c1ccccc1)c1cc2ccccc2[nH]1,-2.0%,·,3.1%,·,·,·
COC(=O)C1C2C=CC3(CN(C(C)c4ccc(OC)cc4)C(=O)C13)O2 (stereo unspecified),36.7%,7.9%,-6.5%,73.4%,?,-22.8%
c1ccc(-c2ccc(C3=Nn4c(nnc4-c4cc(-c5ccccc5)n[nH]4)SC3)cc2)cc1,4.3%,-0.3%,-11.2%,11.7µM*,?,-19.2%
Cc1ccc(NC(=O)C2CCN(C(=O)c3cnn(-c4ccccc4)c3-n3cccc3)CC2)cc1,-1.9%,·,14.1%,·,·,·
CCOc1ccc(NC(=O)CCn2c(=O)c3cccn3c3cccnc32)cc1,-4.8%,·,-1.8%,·,·,·
CCN(CC)c1ccc(/C=N/NC(=O)c2ccco2)c(O)c1,8.3%,-6.7%,-10.2%,-86.3%,?,-41.0%
SMILES,Sm TGR block,SARS PLpro yeast,AmpC inh detg,Pf growth 96h,Pf growth 48h,AmpC no deterg
Cc1oc2cc3oc(=O)c(CCC(=O)NCCN4CCOCC4)c(C)c3cc2c1C,-10.6%,-9.8%,-8.0%,10.4µM*,-39.5%,232.7%
COc1ccc(NC(=O)c2ccc(-n3cnnn3)cc2)c([N+](=O)[O-])c1,1.5%,-1.2%,4.8%,?,19.6%,-23.8%
COc1ccc(-c2nn(-c3ccccc3)cc2C(=O)O)cc1N,-13.1%,-5.7%,-25.9%,?,?,-14.2%
CC1=CC(C)(C)N(C(=O)CCl)c2cc(C)ccc21,?,1.4%,8.2%,?,-7.7%,-9.5%
CNC(=O)c1cc(NC(=O)CCn2nc(-c3ccccc3)c3ccccc3c2=O)ccc1OC,-4.6%,2.0%,-3.7%,0.828µM*,2.08µM*,49.5%
O=C(NNC(=S)Nc1ccc(F)cc1)C1[C@H]2CCCC[C@@H]12 (stereo partly specified),4.1%,1.0%,2.1%,69.9%,20.5%,-29.7%
Cc1cccc(NC(=O)CCCCCn2c(=O)[nH]c3ccsc3c2=O)c1,-2.7%,·,-0.8%,·,·,·
O=C(C1CCCCC1)N1CCCC(c2nc3c(nnn3Cc3ccccc3)c(=O)[nH]2)C1 (stereo unspecified),3.7%,-3.5%,?,·,?,22.7%
COc1ccc(CNC(=O)CN(C(=O)c2csnn2)c2ccc(C(C)=O)cc2)cc1,-19.5%,-0.2%,6.2%,-0.1%,10.4µM*,-16.4%
CCCC(=O)Nc1nc2ccc3nc(C)sc3c2s1,-24.2%,-0.6%,?,·,?,25.1%
O=C(c1ccc2c(c1)N(Cc1c(F)cccc1Cl)C(=O)c1ccccc1S2)N1CCC2(CC1)OCCO2,0.3%,·,-3.8%,·,·,·
CCCc1cc(NCc2ccccn2)n2c(nc3ccccc32)c1C#N,-2.0%,-13.8%,4.0%,9.3%,1.85µM*,-25.1%
O=C(O)c1ccccc1C(=O)N1CCN(c2ccccc2)CC1,35.5µM*,17.0%,-16.6%,?,28.6%,-4.4%
CCc1cccc(CC)c1NC(=O)c1c(C)oc2ccc(O)c(CN3CCN(C)CC3)c12,5.8%,·,19.9%,·,·,·
CCN(CC)CCOC(=O)c1ccc(NC(=O)CCCN2C(=O)/C(=C/c3cccs3)SC2=S)cc1,-3.0%,-2.7%,-0.9%,?,5.22µM*,159.6%
COc1ccccc1/C=C1\SC(=S)N(CCC(=O)N2CCN(C)CC2)C1=O,4.0%,5.0%,2.6%,17.3%,11.7µM*,68.2%
CCOc1ccc(NC(=O)CCNC(=O)C2CCN(S(=O)(=O)c3ccccc3)CC2)cc1,?,-5.5%,-4.1%,?,-13.2%,31.2%
